GLP1R ag = qHTS of GLP-1 Receptor Agonists; Glucagon-like peptide 1 receptor (Homo sapiens), P43220; HEK293 GLP-1R CRE-luciferase, luminescence, 4-6 h; cells express a hypersensitive GLP-1R form; Potency, µM (titrated, usually from 45.6 µM), actives largely listed as activators; hit rate 0.007% among 380,000; AID 624172, 2012
D3 antag = qHTS of D3 Dopamine Receptor Antagonist: qHTS | D3R cells, DiscoveRx beta-arrestin luminescence, antagonist mode; active compounds read low | AID 652054, 2013 | max response, negative = inhibition, % | hit rate 2.5% among 360,000; in the data active = max response below about -50%; inconclusive = no clear call, values can overlap the other calls
Target sequence (P35462 whole entry, looked up): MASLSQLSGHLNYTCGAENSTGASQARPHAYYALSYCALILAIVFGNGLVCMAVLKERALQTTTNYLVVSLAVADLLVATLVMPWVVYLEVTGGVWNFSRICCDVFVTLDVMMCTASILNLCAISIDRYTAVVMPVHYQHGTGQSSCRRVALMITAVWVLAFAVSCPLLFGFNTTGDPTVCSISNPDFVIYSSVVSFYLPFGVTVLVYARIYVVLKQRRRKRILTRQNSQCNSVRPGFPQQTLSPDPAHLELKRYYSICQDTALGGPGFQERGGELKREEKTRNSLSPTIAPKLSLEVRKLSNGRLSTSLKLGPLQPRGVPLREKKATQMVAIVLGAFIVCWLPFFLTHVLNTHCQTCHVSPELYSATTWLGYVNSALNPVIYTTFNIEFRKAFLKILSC
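Cells plated overnight at 1500 cells/well, then exposed to library compounds with dopamine controls for 90 minutes at 37 degrees C. DiscoveRx reagent added for 30–60 minutes at room temperature; luminescence read, quantitative HTS format.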
GLP-1R inv ag = qHTS of GLP-1 Receptor Inverse Agonists (Inhibition Mode); Potency, µM (top dose mostly 38.3 µM), hits mostly inhibitors; HEK293 GLP-1R CRE-luciferase, luminescence, 24 h; GLP-1R form is constitutively active; AID 624417, 2012; Glucagon-like peptide 1 receptor (Homo sapiens), P43220; hit rate 1.6% among 410,000; also: nearly all actives have a fitted effect of over 55% in size
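Inverse agonism was detected as reduced cAMP-driven luciferase luminescence after 24 h compound treatment. The cells were HEK293 clones expressing constitutively active human GLP-1R with the reporter. Reporter-only and GPR119 cell lines served as counterscreen controls.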
D3 ag = qHTS of D3 Dopamine Receptor Agonist: qHTS. max activation, %. hit rate 0.58% among 410,000. D3R DiscoveRx beta-arrestin cells, luminescence, 90 min. D(3) dopamine receptor (Homo sapiens), P35462. AID 652048, 2013; in the data active = max activation above about 30%
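Agonist-mode cell screen: cells plated at 1500/well and incubated overnight at 37 °C, then exposed to library compounds for 90 min at 37 °C. Detection reagent was added for 30–60 min at room temperature, and luminescence was read.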
Numbers stand for hits; – = inactive; ? = inconclusive; · = not tested or not shown; ! = a repeat was not active; [ ] = another dose, or the depositor's remark. An excerpt weighted towards active compounds, which were near 4.3% of everything screened. Unless noted, calls follow the shape of the dose curve; as a rule, active = well fitted curve in the direction sought with a large enough effect; inconclusive = small, poorly fitted or top-dose-only effect, or another doubt; inactive = no such curve, though single readings can be large; an effect the other way counts as inactive or inconclusive.

SMILES | GLP1R ag | D3 antag | GLP-1R inv ag | D3 ag
O=[N+]([O-])c1ccc(N2CCN(Cc3ccccc3)CC2)nc1 | – | – | ? | –
Cc1cc(C(F)F)n2nc(C(=O)Nc3ccccc3F)nc2n1 | – | – | – | –
Cc1nnc(N/N=C/c2ccccc2F)n1N | – | – | – | –
O=C(Nc1cccc(C(F)(F)F)c1)c1cc(-c2ccc(Cl)s2)nc2ccccc12 | · | · | – | –
CC1CCc2c(sc3nc(C4CC4)nc(N4CCN(C(=O)c5ccco5)CC4)c23)C1 (configuration not stated) | – | – | 5.6µM | –
Cc1c2cnn(CC(=O)NCc3ccc(F)cc3)c(=O)c2c(C)n1Cc1cccc(Cl)c1 | · | · | ? | –
CCOC(=O)c1ccccc1NC(=O)c1c2c(nc3ccccc13)C(=O)N(C1CCCCC1)C2 | · | · | – | –
CS(=O)(=O)Nc1cccc(NC(=O)C2Cc3c(-c4ccccc4)ccnc3O2)c1 (configuration not stated) | – | – | 0.891µM | –
CCOC(=O)c1c(NC(C)=O)sc2c1CCC(C=NCCCN(CC)CC)=C2Sc1ccccc1 | – | -66 | – | –
Cc1cc(C(=O)COC(=O)C2=NNC(=O)CC2)c(C)n1-c1ccc(OC(F)F)cc1 | – | – | – | –
CCN1C(=O)CS/C1=N\S(=O)(=O)c1ccc(Cl)cc1 | – | – | – | –
COC(=O)c1ccc(-c2nc(CN3CCCN(C(=O)c4ccco4)CC3)c(C)o2)cc1 | – | – | – | –
COc1ccc(OC)c(NC(=S)NCCC(c2ccccc2)c2ccccc2)c1 | – | – | 8.9µM | –
COc1cc(CNCCN2CCOCC2)ccc1OCc1cccc(Cl)c1 | – | – | ? | –
Cc1cccc(NC(=O)CSc2nc3ccccc3nc2N2CCCCC2)c1C | · | · | – | –
O=C(NC1CCN(Cc2ccccc2)CC1)c1ccc(CS(=O)c2ccc(F)cc2)o1 (configuration not stated) | – | ? | – | –
COc1ccccc1NC(=O)Cn1c(=O)n(CCCCCC(=O)NCc2ccccc2)c(=O)c2sccc21 | · | · | – | –
CCOc1ccc(N=C2NC(=O)S/C2=C\c2ccc(N(C)C)cc2)cc1 | – | -69.3 | – | –
COCCNC(=O)Cn1cnc([N+](=O)[O-])n1 | – | -71 | – | –
Nc1ccccc1C(=O)NCC1(c2ccccc2)CCCC1 | – | – | 3.2µM | –
CCOC(=O)C1(CCOC)CCN(C/C=C/c2ccccc2OC)CC1 | – | -71.2 | – | –
COc1cccc(C(=O)NCCc2csc(-c3ccc(Cl)cc3)n2)c1 | · | · | ? | –
COc1cc([N+](=O)[O-])cc(/C=N/NC(=O)Cn2nccc2C)c1O | – | -53.3 | ? | –
COc1ccccc1CNc1ccc(-c2nc(-c3cccnc3)no2)cc1[N+](=O)[O-] | · | · | – | –
COc1ccc(-n2nc(C(=O)N3CCN(c4cccc(C)c4C)CC3)c3c4ccccc4n(C)c3c2=O)cc1Cl | · | · | – | –
SMILES | GLP1R ag | D3 antag | GLP-1R inv ag | D3 ag
CCN(CC)CCN1C(=O)c2ccccc2NC1c1ccc(Br)cc1 (configuration not stated) | – | – | 10µM | –
COC(=O)C(=Cc1ccccc1[N+](=O)[O-])C(=O)OC | – | -58 | 10µM | –
CCOc1cc(CNCCO)cc(Br)c1OCc1ccccc1 | – | – | 6.3µM | –
O=c1cc(N2CCCCC2)nc2n1CCCS2 | ? | – | – | 35
Cc1ccc(C(CNC(=O)c2ccco2)N2CCN(C)CC2)cc1 (configuration not stated) | – | -57 | – | –
COCCCn1c(-c2ccc(S(=O)(=O)N3CCOCC3)cc2)csc1=Nc1ccccc1 | – | – | – | –
CCc1cccc(NC(=O)c2ccc3c(c2)c(C)c(C)n3Cc2ccc(F)cc2)c1 | · | · | 10µM | –
Cc1ccc(-n2cc(CCCCCCCCC(=O)O)nn2)cc1 | – | – | – | 30.2
Cc1ccc(SC(=O)c2c(C)noc2-c2cc(C)on2)cc1 | – | -92.2 | – | –
Cc1cc(NC(=O)CSc2nnc(CNC(=O)c3ccccc3)o2)no1 | – | – | – | –
O=C(c1ccc(F)cc1)N1CCCCC(Sc2nnnn2-c2ccccc2)C1=O (configuration not stated) | – | – | ? | –
COc1cc(NC(=O)Cn2c(SCc3ccc(F)cc3)nc3cccnc32)cc(OC)c1 | · | · | – | –
CN(Cc1ccccc1O)CC1CCCN(CCc2ccc(Cl)cc2)C1 (configuration not stated) | – | -54.6 | ? | –
Cc1cc(C)c(S(=O)(=O)N2CCN(C(=O)c3ccc4c(c3)OCO4)CC2)c(C)c1 | – | – | ? | –
Cc1ccc(C)c(N2CCN(C(C(=O)NC3CCCC3)c3ccco3)CC2)c1 (configuration not stated) | · | – | – | –
CCCCOc1ccc(NC(=O)CSc2cccc3cccnc23)cc1 | – | – | 2.8µM | –
COc1ccccc1-c1noc(-c2ccc(NCC3CCCO3)c([N+](=O)[O-])c2)n1 (configuration not stated) | · | · | – | –
CCN(CC(=O)Nc1c(F)cccc1F)C(=O)C1CC1 | – | – | – | –
Cc1cccc(C(=O)NC(=S)Nc2ccc(S(=O)(=O)N(C)c3ccccc3)cc2)c1 | – | -66 | ? | –
CC(C(=O)O)c1ccc2c(c1)Cc1cccnc1O2 (configuration not stated) | – | · | · | –
Cc1ccc(CN2CCC(c3nc4ccc(Cl)cc4[nH]3)CC2)cc1 | – | -93 | ? | –
CCOc1cc(N2C(=O)CC3CS(=O)(=O)CC32)c(OCC)cc1NC(=O)c1ccccc1 (configuration not stated) | – | -62 | – | –
Cc1ccc(NC(=O)CCc2nnc3ccc(N4CCC(C)CC4)nn23)nc1 | – | – | – | –
